We go through 13 compounds from PubChem BioAssay (Tox21).

Several values for one entry are separate records, joined by “and”; a condition that tells them apart may be missing. Identical values can stand only once. Records with an inconclusive call do not appear. Activity calls are given as the source filed them. Unless noted, calls come from the whole dose curve; as a rule, active = well fitted curve in the direction sought with a large enough effect in the repeat runs; inconclusive = weak or mixed curves; inactive = no such curve, though single readings can be large; an effect the other way counts as inactive or inconclusive.

Test [1] can be described thus: qHTS assay to test for compound auto fluorescence at 535 nm (green) in HEK293 cells (AID 720680).
Test [2] in a line: qHTS assay to test for compound auto fluorescence at 460 nm (blue) in HEK293 cell free culture (AID 720681). In short, it runs like this:
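Test compounds were pinned into cell-free culture medium (DMEM with 10% FBS) and fluorescence was read directly at Ex/Em 405/460 nm. Signals were expressed as fluorescence equivalents of triamterene, with DMSO vehicle as control.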

Test [3] is described as follows: qHTS assay to test for compound auto fluorescence at 535 nm (green) in HEK293 cell free culture (AID 720682). In short, it runs like this:
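Green-label autofluorescence (485 nm excitation, 535 nm emission) measured on compound added to cell-free culture medium (DMEM, 10% FBS). Output is expressed relative to fluorescein.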

Test [4] in a line: qHTS assay to test for compound auto fluorescence at 590 nm (red) in HEK293 cell free culture (AID 720683). A digest of the protocol:
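Tox21 10K library compounds were pinned into cell-free DMEM with 10% FBS and fluorescence was read at excitation 540 nm. Activity is expressed as Rose Bengal sodium equivalency.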

Test [5] is described as follows: qHTS assay to test for compound auto fluorescence at 590 nm (red) in HepG2 cell free culture (AID 720684). In short, it runs like this: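 Ex 540 / Em 590 nm read of compound in cell-free MEM (10% FBS). Rose Bengal sodium reference.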
A short description of test [6]: qHTS assay to test for compound auto fluorescence at 460 nm (blue) in HepG2 cell free culture (AID 720685). In short, it runs like this:
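Cell-free plates of MEM plus 10% FBS received 23 nL compound or DMSO vehicle; blue-channel (405/460 nm) intensity scored against triamterene as reference fluorophore.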

Test [7] can be described thus: qHTS assay to test for compound auto fluorescence at 535 nm (green) in HepG2 cell free culture (AID 720686).
Test [8] in a line: qHTS assay to test for compound auto fluorescence at 460 nm (blue) in HepG2 cells (AID 720687). In short, it runs like this: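 Cells (2,000/well in MEM with 10% FBS) attached overnight at 37 C, then were exposed to compound or DMSO for 1 hr at 37 C, 5% CO2. Fluorescence read at Ex/Em 405/460 nm, expressed as triamterene-equivalent signal.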
Test [9] deals with Glucocorticoid receptor (Homo sapiens) (UniProt P04150). In words: qHTS assay to identify small molecule agonists of the glucocorticoid receptor (GR) signaling pathway (AID 720691; active = well fitted activation curve with a large enough effect in the signal ratio in the repeat runs, not every such curve was filed as active; the % refers to the signal ratio). The settings on record: GR-bla HeLa, beta-lactamase reporter ratio, 18 h; activation: at 62.4 µM (top of the series). In short, it runs like this: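 Cells: GR-bla HeLa, endogenous GR with stably integrated GRE-beta-lactamase reporter. Treatment 18 h, 37 C, compounds delivered in DMSO. Detection via LiveBLAzer B/G FRET substrate, 2 h RT, fluorescence intensity.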

The nature of test [10]: qHTS assay to identify small molecule antagonists of the glucocorticoid receptor (GR) signaling pathway - cell viability counter screen (AID 720693). Note: nearly all actives have a fitted effect of over 55% in size. Note: potency is the fitted concentration of half-maximal effect.
Test [11] is described as follows: qHTS assay for identifying genotoxic compounds that show differential cytotoxicity against isogenic chicken DT40 cell lines with known DNA damage response pathways - Rev3 mutant cell line (AID 743014). Note: nearly all actives have a fitted effect of over 55% in size. Note: potency is the fitted concentration of half-maximal effect.
A short description of test [12]: qHTS assay for identifying genotoxic compounds that show differential cytotoxicity against isogenic chicken DT40 cell lines with known DNA damage response pathways - Rad54/Ku70 mutant cell line (AID 743015). Note: nearly all actives have a fitted effect of over 60% in size. Note: potency is the fitted concentration of half-maximal effect.
Test [13] in a line: qHTS assay to identify small molecule antagonists of the androgen receptor (AR) signaling pathway - cell viability counter screen (AID 743033; note: nearly all actives have a fitted effect of over 45% in size; note: potency is the fitted concentration of half-maximal effect).
Test [14] in a line: qHTS assay to identify small molecule antagonists of the androgen receptor (AR) signaling pathway using the MDA cell line - cell viability counter screen (AID 743041; note: nearly all actives have a fitted effect of over 45% in size; note: potency is the fitted concentration of half-maximal effect). In short, it runs like this:
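In this qHTS counter assay, fluorescence intensity after CellTiter-Fluor addition indicated viability of MDA-kb2 AR-luc cells given compounds and R1881 for 16 h at 37C.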

In test [15] the target is Glucocorticoid receptor (Homo sapiens) (UniProt P04150). In words: qHTS assay to identify small molecule antagonists of the glucocorticoid receptor (GR) signaling pathway (AID 720692; active = well fitted inhibition curve with a large enough effect in the signal ratio in the repeat runs, not every such curve was filed as active; the % refers to the signal ratio). A digest of the protocol: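 Quantitative HTS in antagonist format: HeLa cells expressing endogenous GR and a stably integrated GRE-bla reporter, stimulated with 5 nM dexamethasone (final) alongside test compounds for 18 h.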

A short description of test [16]: qHTS assay for identifying genotoxic compounds that show differential cytotoxicity against isogenic chicken DT40 cell lines with known DNA damage response pathways - wild type cell line (AID 743012). Note: nearly all actives have a fitted effect of over 60% in size. Note: potency is the fitted concentration of half-maximal effect. In short, it runs like this: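 Luminescent ATP viability signal (CellTiter-Glo, 30 min RT) recorded after wild type DT40 cells were incubated with compounds for 40 h at 37 C/5% CO2.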

Test [17] has as its target Androgen receptor (Homo sapiens) (UniProt P10275). As to the kind of experiment: qHTS assay to identify small molecule antagonists of the androgen receptor (AR) signaling pathway (AID 743035; active = well fitted inhibition curve with a large enough effect in the signal ratio in the repeat runs, not every such curve was filed as active; the % refers to the signal ratio; note: potency is the fitted concentration of half-maximal effect). A digest of the protocol: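 Quantitative HTS of the Tox21 10K library used HEK293 AR-UAS-bla cells stimulated with R1881 alongside compound for 16 h at 37C, followed by beta-lactamase FRET detection (LiveBLAzer B/G, 2 h, RT).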

Test [18] has the same target. In words: qHTS assay to identify small molecule agonists of the androgen receptor (AR) signaling pathway (AID 743036; active = well fitted activation curve with a large enough effect in the signal ratio in the repeat runs, with a control signal flat, not every such curve was filed as active; the % refers to the signal ratio). In short, it runs like this:
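AR-UAS-bla HEK293 cells, plated 4 h before dosing, were treated with compound for 16 h at 37C. beta-Lactamase reporter read after 2 h with LiveBLAzer B/G FRET substrate at room temperature.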

Chain of Androgen receptor (Homo sapiens) (P10275 whole entry, looked up): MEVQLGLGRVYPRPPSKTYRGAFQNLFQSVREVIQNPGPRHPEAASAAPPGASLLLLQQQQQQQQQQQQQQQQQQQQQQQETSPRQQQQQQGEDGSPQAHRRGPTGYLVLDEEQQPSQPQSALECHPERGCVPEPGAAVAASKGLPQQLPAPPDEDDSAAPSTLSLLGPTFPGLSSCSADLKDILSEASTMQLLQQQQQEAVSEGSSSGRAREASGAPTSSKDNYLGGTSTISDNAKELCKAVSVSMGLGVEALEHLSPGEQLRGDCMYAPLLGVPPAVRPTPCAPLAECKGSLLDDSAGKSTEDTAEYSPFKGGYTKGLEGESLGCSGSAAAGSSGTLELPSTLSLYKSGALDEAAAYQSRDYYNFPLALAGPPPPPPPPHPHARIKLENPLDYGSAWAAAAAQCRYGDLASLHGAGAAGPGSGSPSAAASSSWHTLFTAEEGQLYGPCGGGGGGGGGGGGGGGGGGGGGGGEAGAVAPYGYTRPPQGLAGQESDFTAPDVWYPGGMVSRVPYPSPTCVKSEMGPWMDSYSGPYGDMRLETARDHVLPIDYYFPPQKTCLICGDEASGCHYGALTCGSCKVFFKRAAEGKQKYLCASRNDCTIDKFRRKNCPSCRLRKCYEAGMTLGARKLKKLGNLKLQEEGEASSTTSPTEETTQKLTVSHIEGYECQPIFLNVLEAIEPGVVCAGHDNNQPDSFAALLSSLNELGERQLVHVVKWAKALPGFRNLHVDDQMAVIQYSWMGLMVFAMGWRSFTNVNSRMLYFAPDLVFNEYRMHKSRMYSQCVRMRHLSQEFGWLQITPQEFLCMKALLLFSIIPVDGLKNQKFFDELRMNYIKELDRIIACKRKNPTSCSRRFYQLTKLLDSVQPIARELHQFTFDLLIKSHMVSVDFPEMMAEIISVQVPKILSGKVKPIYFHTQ
Chain of Glucocorticoid receptor (Homo sapiens) (P04150 whole entry, looked up): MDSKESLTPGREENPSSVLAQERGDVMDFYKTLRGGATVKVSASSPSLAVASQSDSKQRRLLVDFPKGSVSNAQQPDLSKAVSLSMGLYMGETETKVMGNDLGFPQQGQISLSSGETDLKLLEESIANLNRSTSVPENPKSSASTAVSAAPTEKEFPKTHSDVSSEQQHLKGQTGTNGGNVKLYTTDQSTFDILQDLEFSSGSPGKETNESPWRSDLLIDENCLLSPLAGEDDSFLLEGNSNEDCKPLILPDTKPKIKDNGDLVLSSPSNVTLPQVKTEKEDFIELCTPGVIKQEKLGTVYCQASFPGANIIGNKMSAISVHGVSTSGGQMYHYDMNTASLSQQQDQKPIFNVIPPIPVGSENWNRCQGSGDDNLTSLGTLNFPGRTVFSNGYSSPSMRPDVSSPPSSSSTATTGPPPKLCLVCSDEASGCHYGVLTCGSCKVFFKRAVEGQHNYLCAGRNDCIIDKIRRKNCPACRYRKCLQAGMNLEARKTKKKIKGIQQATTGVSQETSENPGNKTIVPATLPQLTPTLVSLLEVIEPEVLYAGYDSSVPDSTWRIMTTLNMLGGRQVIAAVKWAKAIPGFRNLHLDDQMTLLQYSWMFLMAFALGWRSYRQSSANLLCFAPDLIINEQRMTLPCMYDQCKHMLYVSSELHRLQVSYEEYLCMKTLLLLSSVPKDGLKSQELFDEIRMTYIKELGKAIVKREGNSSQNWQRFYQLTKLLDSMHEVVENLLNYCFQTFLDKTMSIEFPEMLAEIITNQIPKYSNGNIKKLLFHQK

As for `O=C1OC(=O)c2cccc3cccc1c23`, the Potency entry in test [1], in [2], in test [3], in [4], in test [5] and in test [6] was “inactive” in each case. For the same compound, the Potency result in test [7], in [8], in test [9], in test [10], in [13] and in test [14] was “inactive” each time. For the same compound, the Potency in test [11] was 15.5 µM (active); in [12], 13.8 µM (active).

Turning to `O=S(=O)(O)CCCN1CCOCC1`, the Potency result in [1], in test [2], in test [3], in test [4], in test [5] and in test [6] was “inactive” in each case. For the same compound, the Potency entry in test [7], in [8], in [9], in [15], in test [10] and in test [16] was “inactive” throughout. For the same compound, the Potency entry in test [11], in test [12], in test [13] and in [14] was “inactive” throughout.

With `COC(=O)CC(C)CCC=C(C)C` (centres undefined), the Potency result in test [1], in [2], in [3], in test [4], in test [5] and in test [6] was “inactive” throughout. Besides, the Potency entry in test [7], in test [8], in test [9], in test [15], in [10] and in [13] was “inactive” each time. The Potency entry in [14] was “inactive”.

Consider `C1CC(COCC2CO2)CCC1COCC1CO1` (centres undefined), for which the Potency result in test [1], in test [2], in test [3], in [4], in test [5] and in test [6] was “inactive” each time. The Potency entry in test [7], in test [8], in [9], in [10], in test [13] and in test [14] was “inactive” each time. The figures for the Potency in test [16], in test [11] and in test [12] were 30.6 µM (active), 6.86 µM (active) and 19.3 µM (active), respectively.

`CCC(=O)OCCc1ccccc1`: the Potency result in test [1], in test [2], in test [3], in test [4], in test [5] and in test [6] was “inactive” in each case. The Potency entry in test [7], in test [8], in test [9], in test [15], in test [10] and in test [14] was “inactive” each time. Moreover, the Potency in [16] was 18.5 µM (active); in test [11], 23.3 µM (active); in test [12] it was 41.4 µM (active).

Regarding `C[C@H]1O[C@@H](O[C@H]2[C@@H](O)C[C@H](O[C@H]3[C@@H](O)C[C@H](O[C@H]4CC[C@@]5(C)[C@H](CC[C@@H]6[C@@H]5C[C@@H](O)[C@]5(C)[C@@H](C7=CC(=O)OC7)CC[C@]65O)C4)O[C@@H]3C)O[C@@H]2C)C[C@H](O)[C@@H]1O`, the Potency result in [1], in test [2], in test [3], in test [4], in [5] and in [6] was “inactive” each time. Moreover, the Potency entry in test [7], in test [8], in [9] and in test [14] was “inactive” each time. Also, the Potency in test [10] was 535 nM (active) and 97.8 nM (active) and 193 nM (active); in test [16], 596 nM (active) and 344 nM (active) and 854 nM (active); in test [11], 596 nM (active) and 172 nM (active) and 428 nM (active); in [12], 750 nM (active) and 217 nM (active) and 381 nM (active); in test [13], 84.9 nM (active) and 15.5 nM (active) and 30.6 nM (active); in [17], 338 nM (active) and 61.7 nM (active) and 136 nM (active).

In the case of `CNC(=S)NN`, the Potency result in test [1], in [2], in test [3], in test [4], in test [5] and in test [6] was “inactive” each time. Also, the Potency entry in [7], in test [8], in test [9], in test [15] and in test [10] was “inactive” each time. Besides, the Potency in test [16] is 7.7 µM (active); in [11], 7.7 µM (active); in test [12], 7.7 µM (active); in test [13] it was 3.89 µM (active); in test [14] it was 48.6 µM (active).

On to `C/C=C/C=N/NC(=O)c1ccncc1`, for which the Potency entry in test [1], in test [2], in [3], in test [4], in [5] and in [6] was “inactive” throughout. Moreover, the Potency entry in test [7], in [8], in [9], in [15], in [10] and in test [16] was “inactive” throughout. The Potency entry in test [11], in test [12], in test [13] and in test [14] was “inactive” throughout.

Turning to `CNCC[C@H](Oc1cccc2ccccc12)c1cccs1`, the Potency result in [1], in test [2], in test [3], in test [4], in [5] and in test [6] was “inactive” in each case. Also, the Potency result in test [7], in test [8], in test [9] and in [10] was “inactive” throughout. Further, the Potency was 5.31 µM (active) in test [16], 9.44 µM (active) in test [11], 9.44 µM (active) in [12] and 24.8 µM (active) in test [14].

As for `N[C@@H](CSSC[C@H](N)C(=O)O)C(=O)O`, the Potency entry in [1], in test [2], in test [3], in test [4], in test [5] and in [6] was “inactive” throughout. The Potency result in test [7], in test [8], in test [9], in test [10], in [16] and in [11] was “inactive” in each case. Besides, the Potency result in [12], in test [13], in [17] and in test [14] was “inactive” in each case. Besides, in test [18], the outcome was inactive.

`Brc1ccccc1-c1ccccc1`: the Potency result in [1], in test [2], in [3], in test [4], in [5] and in test [6] was “inactive” in each case. Besides, the Potency entry in [7], in [8], in test [9], in test [10], in test [13] and in [14] was “inactive” each time. Also, the Potency in test [11] and in test [12] was 41 µM (active) throughout.

As for `CN(C)CCCN1c2ccccc2Sc2ccc(C(F)(F)F)cc21`, the Potency entry in [1], in test [2], in [3], in [4], in [5] and in test [6] was “inactive” each time. The Potency entry in test [7], in test [8] and in test [9] was “inactive” in each case. Further, the Potency was 8.41 µM (active) in test [11] and 11.9 µM (active) in test [12].

With `COc1ccc2sc(C(=O)Nc3nnn[nH]3)c(OC(C)C)c2c1`, the Potency result in test [1], in test [2], in test [3], in test [4], in [5] and in test [6] was “inactive” throughout. Moreover, the Potency result in test [7], in test [8] and in test [9] was “inactive” throughout. For the same compound, the Potency was 27.2 µM (active) in [11], 17.2 µM (active) in [12] and 24.5 µM (active) in test [13].
